The values below come from PubChem BioAssay AID1851 (National Center for Advancing Translational Sciences (NCATS), 2009).

Molecules are shown by their SMILES. Where “and” joins values, the source holds several entries; their conditions need not be identical. Equal entries are not always repeated. Hit rate of the full screen: of about 16,000 compounds, about 5,700 (36%) were called active. About 24% were inconclusive and are not listed. The call rests on the fitted dose curve; in most records, active means well fitted curve in the direction sought with a large enough effect; inconclusive means small, poorly fitted or top-dose-only effect, or effect the other way; inactive means no such curve, though single readings can be large or run the other way. The list shows a part of the results.
On the % scale 0 is the no-effect control and ±100 the full control effect.

The target of this experiment is Cytochrome P450 1A2 (Homo sapiens) (UniProt P05177). The experiment is described as follows: Cytochrome panel assay with activity outcomes. Conditions: recombinant CYP, pro-luciferin dealkylation, luminescence, p450-cyp1a2; series mostly up to 57.1 µM; activity, negative = inhibition: at the top concentration.
Cytochrome P450 1A2 (Homo sapiens), sequence (P05177 whole entry, looked up): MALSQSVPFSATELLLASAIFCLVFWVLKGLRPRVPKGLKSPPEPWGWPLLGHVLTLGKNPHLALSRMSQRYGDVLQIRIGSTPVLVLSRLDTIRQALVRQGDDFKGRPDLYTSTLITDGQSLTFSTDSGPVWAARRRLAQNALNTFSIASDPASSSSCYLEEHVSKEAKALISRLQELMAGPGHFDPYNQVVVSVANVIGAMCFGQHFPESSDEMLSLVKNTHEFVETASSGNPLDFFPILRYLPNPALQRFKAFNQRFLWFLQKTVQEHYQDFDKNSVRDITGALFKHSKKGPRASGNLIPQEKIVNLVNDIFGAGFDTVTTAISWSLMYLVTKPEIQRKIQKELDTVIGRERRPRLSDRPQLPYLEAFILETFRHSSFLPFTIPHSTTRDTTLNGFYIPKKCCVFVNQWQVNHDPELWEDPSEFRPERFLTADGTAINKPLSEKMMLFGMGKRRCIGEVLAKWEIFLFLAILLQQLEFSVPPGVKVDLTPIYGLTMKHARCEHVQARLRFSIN
Regarding `CCOC(=O)C1=C(CSc2nc3ccccc3s2)NC(=O)NC1c1cc(C)ccc1C` (stereo unspecified), the “activity, negative = inhibition” value is -22.3% (inactive).
In the case of `CC(C)N1CCN(c2ccc(OC[C@@H]3CO[C@@](Cn4cncn4)(c4ccc(Cl)cc4Cl)O3)cc2)CC1`, the activity, negative = inhibition is -3.45% [at 25.6 µM] (inactive).
`Cc1ccccc1OC1C(=O)N(Cc2ccc3c(c2)OCO3)C1c1sccc1C` (stereo unspecified): the AC50 is 3.16 µM (active).
The same measure, in the same setting: for `COc1ccc(CNc2nc(-c3cccc(C#N)c3)nc3ccccc23)c(OC)c1` the value was 2.51 µM (active); for `Cc1ccc2[nH]c(=O)c(NC(N)=S)nc2c1`, 4.47 µM (active).
Consider `CN(CCc1ccccn1)c1ccc2c(c1)C(=O)c1ccccc1-2`, for which the half-maximal activity concentration (AC50) was 0.158 µM (active).
Take `[N-]=[N+]=NC[C@@H]1O[C@@H](n2cnc3c(N)ncnc32)[C@@H]2O[C@@H]21`: the activity, negative = inhibition was -13.8% [at 11.4 µM] (inactive).
Same read-out and setting: for `CN(C)CCOC(=O)C1(c2ccccc2)CCOCC1` the value was 5.6% (inactive).
For `C#CCCCO/N=C1/C[C@@H](O)[C@@H](O)[C@@H]2[C@H]3C(=O)N(c4ccc(F)cc4F)C(=O)[C@@H]3CC[C@@H]12`, the activity, negative = inhibition is 5.29% [at 11.4 µM] (inactive).
Same read-out and setting: for `CCOC(=O)N/N=C1/C[C@@H](O)[C@@H](O)[C@@H]2[C@@H]3C(=O)N(CC)C(=O)[C@H]3CC[C@@H]12` the value was -5.68% [at 11.4 µM] (inactive).
Consider `Cc1n[nH]c(=O)nc1NCc1ccccc1Cl`, for which the “activity, negative = inhibition” value is -20% (inactive).
Consider `O=C(c1cccc(F)c1)N1CCC2(CC1)CN(c1ccc(-c3ccccc3)cc1)C2`, for which the “activity, negative = inhibition” value is 0.226% (inactive).
As to `Cn1c(N)c(N=Nc2ccc(S(N)(=O)=O)cc2)c(=O)n(C)c1=O`, the activity, negative = inhibition is -12.8% [at 2.29 µM] (inactive).
Turning to `COc1ccc(S(=O)(=O)N(C)CC(=O)NCc2ccco2)cc1`, the “activity, negative = inhibition” value is -0.209% (inactive).
With `O=C(O)[C@@H]1CCCN1Cc1c[nH]c2ccccc12`, the activity, negative = inhibition is -13.1% [at 11.4 µM] (inactive).
Regarding `CN1CCN(c2ncncc2-c2ccc(N(C)C)cc2)CC1`, the half-maximal activity concentration (AC50) is 12.6 µM (active).
For the molecule `Cc1nc(C(=O)Nc2ccc(Cl)cc2Cl)nn1-c1cc(OC(C)C)c(Cl)cc1Cl`, the “activity, negative = inhibition” value is -4.26% (inactive).
Consider `CCCCOC(=O)c1cc2c(cn1)[nH]c1ccccc12`, for which the half-maximal activity concentration (AC50) is 0.158 µM (active).
On to `Cn1c(=O)c2c(nc(Cl)n2Cc2ccc(Cl)c(Cl)c2)n(C)c1=O`, for which the AC50 was 12.6 µM (active).
`O=C1OCCC1Sc1nnc(-c2ccc(O)cc2)o1` (stereo unspecified): the AC50 was 2.24 µM (active).
In the case of `Cc1cc(C(=O)c2cnc(/N=C/N(C)C)s2)cc(C)c1O`, the half-maximal activity concentration (AC50) is 12.6 µM (active).
Regarding `COCCn1c(=O)c(-c2cc(F)cc(F)c2)nc2cncnc21`, the AC50 was 2 µM (active).
Same read-out and setting: as for `O=C(NCc1ccc2c(c1)OCO2)C1CC(c2cccc(Br)c2)=NO1` (stereo unspecified), the figure is 2 µM (active); as for `Cc1cnc(CNc2ccnc(-c3c(C)noc3C)n2)cn1`, 12.6 µM (active); as for `COc1ccccc1C(=O)NCCn1cc(SCC(=O)Nc2nnc(C)s2)c2ccccc21`, 12.6 µM (active).
The same measure, in the same setting: for `Cc1cccc(NC(=O)CSc2nnnn2C)n1` the value was 14.1 µM (active); for `O=C1c2ccccc2NC(c2ccc(Cl)cc2Cl)N1O` (stereo unspecified), 6.31 µM (active).
In the case of `CCCc1cc2c(n1Cc1cc(F)cc(F)c1)C(C)C1CN(C(=O)c3ccccc3)C(C)(C(=O)OC)C21` (stereo unspecified), the “activity, negative = inhibition” value was -19.9% (inactive).
For `CCOC(=S)NC(=O)c1sc2ccccc2c1Cl`, the concentration at half-maximal activity (AC50) was 1.58 µM (active).
In the case of `CCCC(=O)NNC(=O)CCC(=O)NCc1ccccc1`, the “activity, negative = inhibition” value was 4.31% (inactive).
`CCCCNC(=O)CSc1nc2cc(OC)c(OC)cc2c(=O)n1Cc1ccc(OC)cc1`: the “activity, negative = inhibition” value is -11.3% (inactive).
As to `Cc1cccc(CNc2cc(-c3ccccc3CN(C)C)ncn2)c1`, the AC50 is 25.1 µM (active).
With `CCOc1[nH]n(-c2ccccc2)c(=O)c1C=Nc1ccc(Cl)cc1`, the AC50 was 2 µM (active).
For `COc1cccc(-c2cncnc2NCc2cccnc2)c1`, the concentration at half-maximal activity (AC50) was 0.794 µM (active).
`Cc1cccc([C@@H]2CN(C)CCc3c2cc(O)c(O)c3Cl)c1`: the “activity, negative = inhibition” value was -2.57% (inactive).
On to `Cc1cc(C(F)F)n2nc(C(=O)Nc3cccnc3Cl)nc2n1`, for which the “activity, negative = inhibition” value is -20% (inactive).
On to `Cc1ccc(OCC(=O)NNC(=O)CCC(=O)NCc2ccccc2)cc1`, for which the “activity, negative = inhibition” value was -22.3% (inactive).
The same measure, in the same setting: as for `O=C(O)C1C2CCC(C2)C1C(=O)NCc1ccco1` (stereo unspecified), the figure is 9.79% (inactive); as for `CCS(=O)(=O)N1CCC(C(=O)NCc2ccco2)CC1`, 17% (inactive).
On to `COc1cc(-c2ccc(=O)[nH]n2)ccc1OC(F)F`, for which the half-maximal activity concentration (AC50) is 5.01 µM (active).
Consider `CC(=O)c1ccc(NC(=O)C2(c3ccccc3)CCOCC2)cc1`, for which the “activity, negative = inhibition” value is -7.53% (inactive).
For the molecule `FC(F)(F)c1ccccc1-c1cncnc1NCCc1cnc[nH]1`, the half-maximal activity concentration (AC50) was 6.31 µM (active).
As for `O=C1CCCN1c1ccc(S(=O)(=O)Oc2cccc(Cl)c2)cc1[N+](=O)[O-]`, the AC50 was 15.8 µM (active).
Take `CC(=O)Nc1ccc([N+](=O)[O-])cn1`: the AC50 is 17.8 µM (active).
As to `C=CCNc1nc(SCC=C)nc2ccsc12`, the AC50 was 0.501 µM (active).
In the case of `O=C(Nc1ncc(Cc2cccc(Cl)c2)s1)c1cccs1`, the half-maximal activity concentration (AC50) is 1.58 µM (active).
Consider `COc1cccc(NC(=O)C2c3cc(OC)c(OC)cc3C(=O)N(C)C2c2cccnc2)c1` (stereo unspecified), for which the “activity, negative = inhibition” value is -4.27% (inactive).
On the same count and under the same terms, for `CCN1C(=O)C(CC(=O)Nc2ccc(OC)cc2)N(Cc2cccnc2)C1=S` (stereo unspecified) the value was -12.1% (inactive).
In the case of `N=c1ccn2c(n1)O[C@@H]1[C@@H](O)[C@H](CO)O[C@H]12`, the “activity, negative = inhibition” value is -3.76% (inactive).
Take `COc1cccc(NC(=O)COC(=O)c2c3c(nc4ccccc24)CCC(C)C3)c1` (stereo unspecified): the half-maximal activity concentration (AC50) is 2.51 µM (active).
For the molecule `C=CCNC(=O)/C(=C\C=C\c1ccccc1)NC(=O)c1ccc(OCCCC)cc1`, the “activity, negative = inhibition” value was -2.51% (inactive).
Same read-out and setting: as for `C/C(CC(=O)NCc1ccco1)=N\NC(=O)Cc1ccccc1`, the figure is -4.02% (inactive); as for `Cc1cc(C)cc(Oc2nn[nH]n2)c1`, -0.21% (inactive); as for `COc1cccc([C@H]2Oc3ccc(OC)cc3/C(=N\O[C@@H](C)c3cn([C@H](CO)Cc4ccccc4)nn3)[C@@H]2O)c1`, -7.2% [at 11.4 µM] (inactive) and -11.9% [at 11.4 µM] (inactive).
On the same count and under the same terms, for `Cc1ccc(NC2=NC(c3ccccc3)n3c(nc(C)cc3=O)N2)c(C)c1` (stereo unspecified) the value was -4.75% (inactive).
For `CN(C)CCN(Cc1cccs1)c1ccccn1`, the “activity, negative = inhibition” value was -19.1% (inactive).
As to `CC(C)N=c1scc(-c2ccco2)n1/N=C/c1ccc(O)c(O)c1`, the AC50 was 15.8 µM (active).
As to `CCOc1ccc(-n2cc(C(=O)NCc3ccco3)c3cc(OC)c(OC)cc3c2=O)cc1`, the “activity, negative = inhibition” value is -10.7% (inactive).
Turning to `CCCN1CCN(CCCNC(=O)Cn2nc(-c3ccc(C)cc3)ccc2=O)CC1`, the “activity, negative = inhibition” value is 1.86% (inactive).
For the molecule `Cc1ccc(Cl)cc1-n1c(=O)cc(N2CC(C)OC(C)C2)[nH]c1=O` (stereo unspecified), the “activity, negative = inhibition” value is -1.42% (inactive).
Same read-out and setting: as for `Cc1nn(Cc2c(F)c(F)c(F)c(F)c2F)c(C)c1NC(=O)c1c(-c2ccccc2)nn(-c2ccccc2)c1C`, the figure is 2.23% (inactive).
